# High-throughput results as filed in PubChem BioAssay.
# PLK1 PBD block: inhibitors of human PLK1 polo-box domain binding | Plk1 PBD binding of FITC phosphopeptide, fluorescence polarization | AID 720504 | 2.8% of 360,000 active | Potency, µM, inactives show max response, negative = inhibition, hits mostly inhibitors | P53350; note: series mostly up to about 57 µM; % is set by controls: 0 for no effect and ±100 for the full control effect; nearly all actives have a fitted effect of over 65% in size
# BAZ2B block: blocks human BAZ2B; Q9UIF8; AlphaScreen BAZ2B-H3K14Ac peptide displacement; Potency, µM (doses to about 114 µM), inactives show at the highest dose activity change, negative = inhibition, actives largely listed as inhibitors; 4.4% of 360,000 active; AID 504333; note: % is set by controls: 0 for no effect and ±100 for the full control effect; nearly all actives have a fitted effect of over 60% in size
#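 Complex of BAZ2B and biotin-H3K14Ac (50 nM apiece) forms over 30 min at RT, then faces library compounds up to 110 uM for another 30 min; AlphaScreen beads added, 20 min dark incubation, luminescence read.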
# HP1b binding inh: blocks HP1-beta chromodomain binding to methylated histone tails; P83916; AlphaScreen HP1-beta / biotin-H3K9me3 peptide binding; Potency, µM (highest dose often 114 µM), inactives show at the top dose activity change, negative = inhibition, hits mostly inhibitors; 0.56% of 390,000 active; AID 540317; note: nearly all actives have a fitted effect of over 70% in size
# Target sequence (P83916 whole entry, looked up): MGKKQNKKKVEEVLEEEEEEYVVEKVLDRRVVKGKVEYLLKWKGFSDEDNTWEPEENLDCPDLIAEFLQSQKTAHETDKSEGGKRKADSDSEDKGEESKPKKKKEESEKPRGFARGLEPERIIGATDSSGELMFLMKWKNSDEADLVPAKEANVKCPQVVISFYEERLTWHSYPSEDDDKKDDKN
#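 HP1-beta protein (50 nM final) preincubated 30 min at room temperature with biotinylated H3(1-18)K9me3 peptide (50 nM) in PBS pH 7.4, 0.01% Tween-20, then compound added for 30 min. AlphaScreen streptavidin donor/nickel chelate acceptor beads (10 ug/mL final), 30 min dark, luminescence read.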
# JMJD2A Tudor: blocks the human JMJD2A Tudor domain. O75164. AlphaScreen JMJD2A-Tudor / H3K4me3 peptide binding. Potency, µM (highest dose often 114 µM), inactives show top-dose activity change, negative = inhibition, most hits filed as inhibitors. 4.4% of 390,000 active; note: % is set by controls: 0 for no effect and ±100 for the full control effect; nearly all actives have a fitted effect of over 50% in size
# G9a block: blocks human histone lysine methyltransferase G9a | 8.8% of 350,000 active | Q96KQ7 | Potency, µM (series often up to 102 µM), inactives show at the top dose activity, negative = inhibition, hits mostly inhibitors | G9a H3K9 monomethylation, AlphaScreen, 2 h; note: % is set by controls: 0 for no effect and ±100 for the full control effect; nearly all actives have a fitted effect of over 75% in size
# Target sequence (Q96KQ7 913-1193 limits assumed): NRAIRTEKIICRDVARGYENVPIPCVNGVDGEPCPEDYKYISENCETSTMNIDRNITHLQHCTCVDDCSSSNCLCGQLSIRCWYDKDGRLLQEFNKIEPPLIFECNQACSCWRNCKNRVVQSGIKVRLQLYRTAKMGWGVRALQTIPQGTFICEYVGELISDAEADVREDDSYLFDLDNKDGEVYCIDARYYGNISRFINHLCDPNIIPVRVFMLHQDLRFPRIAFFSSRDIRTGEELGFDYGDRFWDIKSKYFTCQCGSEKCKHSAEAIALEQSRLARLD
#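 Compounds were preincubated with 20 nM G9a for 15 min, after which biotinylated H3K9 peptide (500 nM) and SAM (20 uM) started a 2 h room-temperature reaction. Monomethylated product was quantified by antibody-based AlphaScreen chemiluminescence.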
# 12-LOX inh: blocks human arachidonate 12S-lipoxygenase | P18054 | purified 12hLO, xylenol orange hydroperoxide absorbance | Potency, µM (highest dose often 108 µM), for the others: at the highest dose activity change, negative = inhibition, actives largely listed as inhibitors | 1.1% of 580,000 active; note: % is set by controls: 0 for no effect and ±100 for the full control effect
#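 Purified human 12hLO (150 nM final) in 25 mM Hepes, 0.01% Triton X-100, pH 7.0 was preincubated 15 min at room temperature with compound. Then 40 uM arachidonic acid was added, 30 min. Hydroperoxide was read by Fe-XO absorbance ratio 573/405 nm.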
# Active calls of the source: *; ? = inconclusive; / = no result given; [ ] = dose if it differs, or a comment. An excerpt weighted towards active compounds, which were near 9% of everything screened. Calls come from the whole dose curve; as a rule, active = well fitted curve in the direction sought with a large enough effect; inconclusive = small, poorly fitted or top-dose-only effect, or another doubt; inactive = no such curve, though single readings can be large; an effect the other way counts as inactive or inconclusive. Potency is the fitted concentration of half-maximal effect.
SMILES,PLK1 PBD block,BAZ2B block,HP1b binding inh,JMJD2A Tudor,G9a block,12-LOX inh
CCOc1ccc(S(=O)(=O)NCCC(=O)N2CCN(c3ncccn3)CC2)cc1,-4%,0%,16%,-11%,11%[12.7 µM],333%
CCCCC(CC)C(=O)Nc1ccc(S(=O)(=O)Nc2nccs2)cc1 (stereo not given),-10%,-28%,1%,-15%,?,11%
COc1ccccc1-c1nc2c(c(SCc3cc(C)ccc3C)n1)Cc1c(CO)cnc(C)c1O2,/,-15%,24%,-22%,-37%[59 µM],-16%
Cc1ccc(C)n1-c1cccc(S(=O)(=O)N2CCOCC2)c1,-23%,-30%,26%,-14%,20%[59 µM],?
COc1cc(C=NNc2nc3c([nH]2)c(=O)n(C)c(=O)n3C)ccc1O,-6%,/,13%[57 µM],-14%,/,-2%
CCNC(=O)C(C)Sc1nc(C(F)(F)F)nc2ccccc12 (stereo not given),/,/,/,/,/,16%
Cn1c(=O)[nH]c(=O)c2c1nc(SCCO)n2Cc1ccccc1Cl,24µM*,-2%,-10%,?,45µM*,?
O=c1c2c3c(sc2nc2n1CCCCC2)CCCCC3,/,-3%,/,/,-33%[59 µM],/
O=C(O)c1ccccc1NC(=S)NC(=O)c1sc2ccccc2c1Cl,12µM*,-2%,-7%,?,10µM*,19%
CC1CCCN(C(=O)CCN2CCN(CCc3ccccc3)CC2)C1 (stereo not given),/,/,/,/,/,6%
CCN1CCN(Cc2c(C(=O)N/N=C(\C)c3ccc(Cl)cc3)nnn2-c2nonc2N)CC1,-3%,?,36%,-27%,28µM*,?
COCCCN1C(=O)C(=O)/C(=C(/O)c2ccc(OC(C)C)cc2)C1c1ccncc1 (stereo not given),-6%,?,29%,-21%,45µM*,?
COc1cc(-c2n[nH]c(=S)n2C(C)c2ccccc2)cc(OC)c1OC (stereo not given),1%,-1%,32%,13µM*,/,?
CCN(CC)C(=O)C1c2ccccc2Oc2ccccc21,-5%,5%,40%,-16%,7%,0%
CCCCn1cnc2cc(NCc3ccccc3Cl)ccc21,/,35µM*,?,40µM*,14µM*,-30%
CC1=CC(C)(C)Nc2ccc(OC(=O)C(C)N3C(=O)c4ccccc4C3=O)cc21 (stereo not given),-18%,22µM*,?,?,10µM*,0%
COc1ccc(-n2nc3ccc(NC(=O)c4ccc(-c5cc(Cl)ccc5Cl)o4)cc3n2)cc1,/,5%,36%,-5%,?,-9%
COc1ccc(OCCCC(=O)Oc2ccc3oc4ccccc4c3c2)cc1,/,/,/,/,/,13µM*
CN1C(=O)N(C)c2ccc(Br)c3cccc1c23,30µM*,7%,29%,45µM*,22%,1%
Cc1cccc(C(=O)OCc2cc(=O)oc3c(C)c(C)ccc23)c1O,-16%,-21%,32%,-7%,40µM*,/
O=C(NNc1ccc([N+](=O)[O-])cc1)c1ccco1,-4%,-11%,11%,-4%,45µM*,?
CCOC(=O)c1c(C)[nH]c(C)c1C(=O)COC(=O)c1ccccc1O,-11%,-34%,7%,-21%,50µM*,?
CCS(=O)(=O)c1ccc(Cc2ccc(S(=O)(=O)CC)cc2)cc1,/,/,/,/,/,8.9µM*
O=[N+]([O-])c1ccc2c(c1)nc1n2CCN(CC2CCCO2)C1 (stereo not given),-4%,-13%,54%,-11%,-21%[59 µM],-15%
O=c1c2c3c(sc2nc2n1CCCS2)CCCC3,-7%,5%,36%,-11%,-6%[12.7 µM],-1%
SMILES,PLK1 PBD block,BAZ2B block,HP1b binding inh,JMJD2A Tudor,G9a block,12-LOX inh
O=C(CCN1CCOCC1)NCc1ccccc1,-1%,-23%,3%,-16%,8%[0.501 µM],8%
CCCCCCCCNCCS(=O)(=O)NN1CCOCC1,7.5µM*,/,42%,-5%,/,2%
Cc1c(CN(C)CCc2ccccc2)c(=O)n(-c2ccccc2)n1C,-4%,?,?,3.5µM*,4µM*,?
CSc1ccccc1NC(=O)CN(C)C(=O)c1ccc2c(c1)OCCO2,-4%,-11%,14%,-16%,/,0%
COc1ccc(C2CCCN2Cc2cc(=O)oc3cc(C)c(C)cc23)cc1 (stereo not given),/,/,/,/,/,-24%
Cc1cc(C)cc(NC(=O)c2cnn(-c3ccc(C)c(C)c3)c2C2CCNCC2)c1,/,-1%[57.1 µM],-12%,-29%,?,?
O=C(COc1ccc(Cl)cc1)NCCCNC(=O)c1ccccn1,-7%,-1%,0%,-3%,11%,15%
CCOc1ccc(CN2CCC(CO)(Cc3ccccc3Cl)CC2)cc1,/,/,/,/,/,-1%
CCOC(=O)CC1=C(C(=O)OCC)C(c2ccc(C)o2)C(C#N)=C(N)O1 (stereo not given),-25%,-31%,32%,-32%[11.4 µM],25µM*,-6%
Nc1ccc(-c2ccc3ccccc3n2)cc1,/,/,/,/,19µM*,/
CCn1c(C)[n+](CC)c2ccc(C(=O)N(C)c3ccccc3)cc21,3%,-27%,30%,-1%,35µM*,?
Cc1cccc(C)c1-n1nnnc1C1(C)CCC(=O)N1c1ccc(N2CCOCC2)cc1 (stereo not given),-23%,/,/,/,/,11µM*
Fc1ccc(Br)cc1/C=N/N1CCN(c2ccccc2)CC1,-1%,?,-18%,?,-6%[0.501 µM],0%
Cc1ccccc1NS(=O)(=O)c1ccc(OCC(=O)NCc2ccco2)cc1,-9%,1%,-6%,-31%,-36%[59 µM],-5%
COc1ccc(-c2c[n+]3c4n2CCCCC4=C(c2ccccc2)C3)cc1,-9%,56µM*,-5%,40µM*,14µM*,?
Cc1ccc(CNC(=O)Cn2cc(S(=O)(=O)Cc3ccccc3Cl)c3ccccc32)cc1,/,-6%,-13%,-28%,0%[59 µM],?
Cn1c(Cc2cccs2)nnc1SCC(=O)N1CCCc2ccccc21,-3%,-1%,35%,9%,-49%[59 µM],0%
Cc1cccc[n+]1CC(=O)c1ccc2c(c1)OCCO2,27µM*,-1%,3%,-16%,34%[59 µM],-1%
Cc1onc(-c2c(Cl)cccc2Cl)c1C(=O)Nc1ccc(Cl)cn1,-9%,-7%,18%,20%,/,13%
O=C(CCCc1ccccc1)Nc1ccc(S(=O)(=O)N2CCOCC2)cc1,-6%,-17%,45%,3%,/,-5%
NNC(=O)c1cccc(Cn2cc(Br)c([N+](=O)[O-])n2)c1,1%,-23%,55%,3%,40µM*,?
CC1SC(=NC(=O)c2ccncc2)NC1=O (stereo not given),-23%,-20%,4%,-8%,40µM*,0%
O=Cc1cn(CC(=O)N2CCCCC2)c2ccccc12,-12%,7%,52%,4%[57.1 µM],19%[59 µM],-3%
